# Assay outcomes deposited in PubChem by several laboratories.
# A selection: hits, their analogues and other compounds. The true share with any hit is near 0.97%.
# Hsp70 activator = transcriptional activators of Hsp70; HeLa Hsp70 promoter luciferase reporter, luminescence; scaled: vehicle 0, proteasome-inhibitor control 100%; activation, % at 10 µM; 0.04% of 200,000 active;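 active means activation above the mean across all tested compounds plus 3 SD, cutoff set per campaign, cut at about 5.5% in these data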;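 further: 100% = MG132 at 30 µM as the positive control and 0% = DMSO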
# S1P4 antagonist = antagonists of human S1P4 receptor | AID 1510 | inhibition, % at 4.98 µM | O95977 | 0.26% of 220,000 active | S1P4-expressing cells, antagonist mode, reporter read-out; in the data active means inhibition above about 29%;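 further: 0% = wells stimulated with agonist and 100% = vehicle wells without agonist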
# Target sequence (O95977 whole entry, looked up): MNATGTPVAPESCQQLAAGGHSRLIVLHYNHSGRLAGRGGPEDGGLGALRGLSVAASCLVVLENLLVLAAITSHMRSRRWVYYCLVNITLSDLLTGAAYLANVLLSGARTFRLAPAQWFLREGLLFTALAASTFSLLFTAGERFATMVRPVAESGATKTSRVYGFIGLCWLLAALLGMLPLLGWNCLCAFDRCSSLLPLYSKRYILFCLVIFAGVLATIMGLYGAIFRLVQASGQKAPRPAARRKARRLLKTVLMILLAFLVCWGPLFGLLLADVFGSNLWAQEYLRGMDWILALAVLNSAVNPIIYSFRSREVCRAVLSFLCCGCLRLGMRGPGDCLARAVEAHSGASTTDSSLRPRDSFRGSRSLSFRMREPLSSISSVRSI
# AI-2 QS modul = modulates the Vibrio harveyi AI-2 quorum sensing system; Vibrio harveyi JMH597 AI-2 luminescence/OD600 ratio, 9 h; active compounds read low; strain lacks LuxN and CqsS sensors; 0 = neutral-control median; activity change, % at 7.5 µM; 0.4% of 300,000 active; AID 2094; in the data active means activity change below about -75%, passing the limit was not always enough;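 further: luminescence divided by OD600 gain over 9 h not by final OD600 alone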
# S1P4 ag = activates the human S1P4 receptor; AID 1509; O95977; 0.35% of 220,000 active; activation, % at 4.98 µM; S1P4-expressing cell line, agonist reporter assay; in the data active means activation above about 11%;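 further: 0% = DMSO vehicle and 100% = reference agonist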
# S1P3 antagonist = antagonists of human S1P3 receptor | Q99500 | CHO S1P3 NFAT-BLA reporter, FRET fluorescence, antagonist mode | inhibition, % at 4.98 µM | 0.27% of 170,000 active;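 active means inhibition above the plate cutoff, the mean inhibition of test wells on that plate plus 3 SD, cut at about 28% in these data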;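 further: cells challenged with S1P at its EC80 of 0.8 µM; blue over green emission ratio from cleaved BLA substrate after 4 h stimulation; 0% = S1P-stimulated wells and 100% = unstimulated DMSO-only wells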
# * hit, by the source's call; x = no result shown.
SMILES,Hsp70 activator,S1P4 antagonist,AI-2 QS modul,S1P4 ag,S1P3 antagonist
CCCNc1nc2c(c(=O)n(C)c(=O)n2C)n1Cc1ccc(F)cc1,-0.3,-15.3,5.3,1.2,85.3*
Cc1c(Nc2nc(-c3ccc(Cl)cc3)cs2)c(=O)n(-c2ccccc2)n1C,-0.2,-2.3,-86.5*,0.0,-23.2
O=C(NCc1cccnc1)c1ccc([N+](=O)[O-])o1,0.0,3.0,-109.5*,0.5,3.9
COc1ccc(CC(=O)OCC(=O)Nc2ccc(C(=O)Nc3ccc(OC)cc3)cc2)cc1,0.0,-9.2,27.0,0.3,-14.0
COc1cccc(-n2c(SCC(=O)N3CCOCC3)nnc2-c2c[nH]c3ccccc23)c1,0.2,-5.8,11.3,1.4,52.6*
Cc1cc(NC(=O)COC(=O)c2c(C)noc2C)ccc1Br,0.4,-18.7,-91.1*,0.6,-8.7
CC(C)c1onc(C(=O)N2CCOCC2)c1[N+](=O)[O-],-0.2,-6.7,13.8,-0.5,-3.7
CCN1CCc2c(sc(NC(=O)Nc3ccc(Cl)c(Cl)c3)c2C(N)=O)C1,-0.3,-7.4,x,0.2,29.2*
Cc1cc(C)c2sc(NC(=O)c3ccc([N+](=O)[O-])o3)nc2c1,x,x,-86.1*,x,x
Cc1ccc(/C=C/C(=O)NCc2ccncc2)cc1,-0.5,-5.1,-5.1,5.7,-5.1
COc1cc([N+](=O)[O-])cc(/C=N/NC(=O)c2cncc(Br)c2)c1O,x,-4.9,-35.9,0.3,-14.0
CC(=O)c1ccc(NC(=O)c2ccc([N+](=O)[O-])o2)cc1,x,x,-91.4*,x,x
Cc1cc(NS(=O)(=O)c2ccc(NC(=O)Cc3cccs3)cc2)no1,-0.2,1.6,-78.1*,0.9,-14.0
Cc1cc(NC(=O)c2ccc(Cl)cc2)c(C(C)C)cc1O,-0.3,47.0*,20.0,-0.5,x
O=C(CCOc1ccccc1)Nc1ccc([N+](=O)[O-])cc1,0.3,-12.5,-79.4*,2.0,11.4
COc1ccc(C(=O)c2cn[nH]c2-c2ccc(C)cc2O)cc1,x,x,-86.2*,x,x
COc1ccc(CCNC(=O)COC(=O)C23CC4CC(CC(Br)(C4)C2)C3)cc1,0.0,-24.2,40.9,1.7,-13.8
CCSc1nnc(NC(=O)Cn2cnc3ccccc3c2=O)s1,x,6.2,-80.6*,-0.5,5.7
O=C(CSc1ncccc1C(=O)O)Nc1ccc2c(c1)OCCO2,x,x,8.4,x,x
O=C(NCc1cccs1)Nc1cccc(Cl)c1,0.1,-5.1,-90.7*,0.7,x
COc1ccc(-c2cc(N)n(S(=O)(=O)c3c(F)c(F)c(F)c(F)c3F)n2)cc1OC,20.1*,25.7,-5.7,0.4,-0.4
CCOP(=O)(OCC)C(Nc1ccc(C)cc1)c1ccco1 (stereo not drawn),-0.3,3.8,38.6,1.5,1.3
Cc1noc(C)c1C(=O)OCC(=O)Nc1cccc(S(N)(=O)=O)c1,-0.3,3.5,-16.1,-0.3,-19.4
Cc1ccc(O)c(NC(=O)C2CCCCC2)c1,x,-8.9,13.9,1.6,6.7
CC(C)(C)c1ccc(C(=O)c2cn[nH]c2-c2ccccc2O)cc1,x,x,-91.7*,x,x
SMILES,Hsp70 activator,S1P4 antagonist,AI-2 QS modul,S1P4 ag,S1P3 antagonist
COc1ccc(NC(=O)CN(C)C(=O)c2ccc(S(=O)(=O)Nc3ccccc3F)cc2)cc1,x,x,35.8,x,x
Oc1cccc2ccc(Nc3ccccn3)nc12,0.0,-13.2,-86.3*,0.2,33.7
Cc1ccc(CCC(=O)Nc2ccc(Br)cc2)o1,x,x,-88.0*,x,x
Cn1c(CO)cnc1-c1ccccc1,x,3.9,14.3,-1.0,7.5
O=c1oc(-c2ccccc2Cl)nc2ccsc12,-0.1,-9.3,-82.8*,-2.3,x
O=[N+]([O-])c1cc(S(=O)(=O)N2CCCCCC2)ccc1Cl,-0.1,85.9*,x,-5.0,-20.5
COc1cc(/C=C/C(=O)c2ccc([N+](=O)[O-])o2)ccc1O,x,x,-174.9*,x,x
Cc1ccnc(NS(=O)(=O)c2ccc(NC(=O)Cc3ccc(Cl)cc3)cc2)n1,x,x,-45.8,x,x
NC(=O)C(c1ccc(Cl)cc1)c1ccc(Sc2ccc(Cl)cc2)nn1 (stereo not drawn),-0.3,2.1,-83.5*,-2.8,x
Cc1cc(OCC(=O)N2CCCCCC2)ccc1[N+](=O)[O-],-0.1,-22.5,11.2,0.5,3.6
O=C(NCc1ccco1)C1CCN(S(=O)(=O)c2cccc([N+](=O)[O-])c2)CC1,x,x,12.8,x,x
O=C(NNS(=O)(=O)c1ccccc1)c1ccc(S(=O)(=O)N2CCCCC2)cc1,-0.3,1.5,-95.6*,-0.3,-5.5
COc1ccc(Nc2cc(C)nc(NCc3ccccc3)n2)cc1,x,14.1,-52.1,0.4,2.1
Cc1ccc(-n2c(=O)c(C#N)cc3c(=O)n4ccccc4nc32)cc1,-0.1,-9.8,19.2,2.0,-19.9
COc1ccc(C(=O)Nc2cccc(C)c2)cc1S(=O)(=O)N1CCOCC1,0.5,-35.4,1.6,0.8,-6.8
Cc1ccc(NC(=O)Nc2ccccc2)cc1[N+](=O)[O-],-0.3,-14.7,1.7,0.5,26.1
COc1ccc(S(=O)(=O)Nc2ccc(S(=O)(=O)Nc3nccs3)cc2)cc1,x,x,-0.4,x,x
Cc1ccc(-c2nnn(CC(=O)Nc3nnc(C(C)C)s3)n2)cc1,-0.2,-17.3,17.3,-0.5,-20.2
COc1ccc2c(c1)CCc1c(C(=O)NCc3cccnc3)noc1-2,-0.1,-9.0,22.6,-0.3,69.6*
Cc1cccc(OCC(=O)N2CCc3ccccc3C2)c1,x,x,30.9,x,x
COc1cccc(N2C(=O)C(CC(=O)Nc3ccccc3)N(C3CCCCC3)C2=O)c1 (stereo not drawn),-0.1,-13.9,18.3,-0.1,x
O=C(Nc1ccccc1)Nc1ccc(Cl)c([N+](=O)[O-])c1,-0.3,-14.8,-102.0*,3.4,7.2
CC(C)c1ccc(CNc2ccc3c(c2)ncn3C)cc1,x,x,-78.7*,x,x
Cc1c(/C=C/C(=O)c2ccccc2)cnn1C,0.4,-9.1,23.6,0.5,x
O=c1cc(-c2ccccc2)cc(-c2ccccc2)n1O,x,x,-82.1*,x,x
SMILES,Hsp70 activator,S1P4 antagonist,AI-2 QS modul,S1P4 ag,S1P3 antagonist
COc1ccc(C(C(=O)NCC2CCCO2)N(C(=O)CNC(=O)c2cccs2)c2ccc(C)cc2)cc1OC (stereo not drawn),0.6,20.4,25.5,0.1,-10.4
O=C(c1ccc(Br)cc1)c1cn[nH]c1-c1ccccc1O,x,x,-80.8*,x,x
O=C(NCc1ccco1)c1ccc([N+](=O)[O-])o1,-0.2,14.1,-165.0*,-1.6,-21.1
Cc1ccc(Nc2cc(C)nc(NCc3ccccc3)n2)cc1,-0.3,3.0,-91.6*,-0.7,-7.1
CCSCc1nnc(SCC(=O)Nc2nc(C)cs2)n1C,0.1,0.2,17.7,2.8,-8.4
CC1CCN(S(=O)(=O)c2cccc(S(=O)(=O)N3CCCC3)c2)CC1,x,x,17.2,x,x
CCOC(=O)c1ccccc1NC(=O)Cn1c(-c2nonc2N)nc2ccccc21,-0.2,-11.4,6.4,-0.3,56.5*
CCN(CC)CCNC(=O)C1CCN(S(=O)(=O)c2c(C)noc2/C=C/c2ccccc2F)CC1,x,x,24.4,x,x
COc1ccc(CNC(=O)CN2C(=O)COc3ccc(S(=O)(=O)N4CCCCC4)cc32)cc1,x,x,29.5,x,x
Cc1ccc(NC(=O)CCN2C(=O)CSC2=O)cc1,0.0,-5.5,5.3,0.4,x
C=CCOc1ccccc1/C=N/NC(=O)Cc1ccc(C)cc1,x,x,1.6,x,x
CCc1ccc(NC2=NCC(c3ccccc3)S2)cc1 (stereo not drawn),0.5,-4.0,-95.2*,1.3,15.9
